An excerpt weighted towards active compounds, which were near 12% of everything screened.
Sfp inh: qHTS Assay for Inhibitors of Bacillus subtilis Sfp phosphopantetheinyl transferase (PPTase); 4'-phosphopantetheinyl transferase ffp (Bacillus subtilis), Q9F4F7; Biochemical Sfp PPTase activity, qHTS; Potency, µM, for inactives: largest response in the series, negative = inhibition, usual class: inhibitors; hit rate 3.5% among 310,000; AID 1490, 2009;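 note: the enzyme is Sfp with the accession as filed and its product quenches rhodamine fluorescence; 0% = enzyme reaction without inhibitor and -100% = no enzyme wells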
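With Hepes-Na pH 7.6 buffer containing 10 mM MgCl2, Sfp (15 nM) modified BHQ-2-YbbR (12.5 uM) using rhodamine-CoA (5 uM). Two reads 30 minutes apart at 525/598 nm yielded each well's rate.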
L3MBTL1 block: qHTS Assay for the Inhibitors of L3MBTL1 | Lethal(3)malignant brain tumor-like protein 1 (Homo sapiens), Q9Y468 | AlphaScreen L3MBTL1–H3K9me1 peptide binding | Potency, µM (highest dose often 57.1 µM), for inactives: at the top dose activity, negative = inhibition, usual class: inhibitors | hit rate 0.66% among 230,000; note: % is set by controls: 0 for no effect and ±100 for the full control effect; nearly all actives have a fitted effect of over 60% in size
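Read-out is AlphaScreen signal from streptavidin donor and nickel chelate acceptor beads (10 ug/mL final each) bridging L3MBTL1 (50 nM) and biotinylated K9-monomethylated H3(1-15) peptide (75 nM), after 30 min compound exposure at room temperature.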
G9a inh: qHTS Assay for Inhibitors of Histone Lysine Methyltransferase G9a; G9a H3K9 monomethylation, AlphaScreen, 2 h; hit rate 8.8% among 350,000; AID 504332, 2011; Histone-lysine N-methyltransferase EHMT2 (Homo sapiens), Q96KQ7; Potency, µM (doses to about 102 µM), for the others: at the top dose activity, negative = inhibition, hits mostly inhibitors; note: % is set by controls: 0 for no effect and ±100 for the full control effect; nearly all actives have a fitted effect of over 75% in size
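Using a bead-based AlphaScreen, monomethylated H3K9 product from 2 h room-temperature reactions (G9a 20 nM, peptide 500 nM, SAM 20 uM) was detected with 0.5 ug/mL rabbit anti-H3K9me1 antibody.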
BAZ2B inh: qHTS Assay for Inhibitors of BAZ2B; Bromodomain adjacent to zinc finger domain protein 2B (Homo sapiens), Q9UIF8; hit rate 4.4% among 360,000; Potency, µM (highest dose often 114 µM), without a hit: at the highest dose activity change, negative = inhibition, hits mostly inhibitors; AlphaScreen BAZ2B-H3K14Ac peptide displacement; AID 504333, 2011; note: % is set by controls: 0 for no effect and ±100 for the full control effect; nearly all actives have a fitted effect of over 60% in size
Target sequence (Q9UIF8 whole entry, looked up, the tested form may be a part): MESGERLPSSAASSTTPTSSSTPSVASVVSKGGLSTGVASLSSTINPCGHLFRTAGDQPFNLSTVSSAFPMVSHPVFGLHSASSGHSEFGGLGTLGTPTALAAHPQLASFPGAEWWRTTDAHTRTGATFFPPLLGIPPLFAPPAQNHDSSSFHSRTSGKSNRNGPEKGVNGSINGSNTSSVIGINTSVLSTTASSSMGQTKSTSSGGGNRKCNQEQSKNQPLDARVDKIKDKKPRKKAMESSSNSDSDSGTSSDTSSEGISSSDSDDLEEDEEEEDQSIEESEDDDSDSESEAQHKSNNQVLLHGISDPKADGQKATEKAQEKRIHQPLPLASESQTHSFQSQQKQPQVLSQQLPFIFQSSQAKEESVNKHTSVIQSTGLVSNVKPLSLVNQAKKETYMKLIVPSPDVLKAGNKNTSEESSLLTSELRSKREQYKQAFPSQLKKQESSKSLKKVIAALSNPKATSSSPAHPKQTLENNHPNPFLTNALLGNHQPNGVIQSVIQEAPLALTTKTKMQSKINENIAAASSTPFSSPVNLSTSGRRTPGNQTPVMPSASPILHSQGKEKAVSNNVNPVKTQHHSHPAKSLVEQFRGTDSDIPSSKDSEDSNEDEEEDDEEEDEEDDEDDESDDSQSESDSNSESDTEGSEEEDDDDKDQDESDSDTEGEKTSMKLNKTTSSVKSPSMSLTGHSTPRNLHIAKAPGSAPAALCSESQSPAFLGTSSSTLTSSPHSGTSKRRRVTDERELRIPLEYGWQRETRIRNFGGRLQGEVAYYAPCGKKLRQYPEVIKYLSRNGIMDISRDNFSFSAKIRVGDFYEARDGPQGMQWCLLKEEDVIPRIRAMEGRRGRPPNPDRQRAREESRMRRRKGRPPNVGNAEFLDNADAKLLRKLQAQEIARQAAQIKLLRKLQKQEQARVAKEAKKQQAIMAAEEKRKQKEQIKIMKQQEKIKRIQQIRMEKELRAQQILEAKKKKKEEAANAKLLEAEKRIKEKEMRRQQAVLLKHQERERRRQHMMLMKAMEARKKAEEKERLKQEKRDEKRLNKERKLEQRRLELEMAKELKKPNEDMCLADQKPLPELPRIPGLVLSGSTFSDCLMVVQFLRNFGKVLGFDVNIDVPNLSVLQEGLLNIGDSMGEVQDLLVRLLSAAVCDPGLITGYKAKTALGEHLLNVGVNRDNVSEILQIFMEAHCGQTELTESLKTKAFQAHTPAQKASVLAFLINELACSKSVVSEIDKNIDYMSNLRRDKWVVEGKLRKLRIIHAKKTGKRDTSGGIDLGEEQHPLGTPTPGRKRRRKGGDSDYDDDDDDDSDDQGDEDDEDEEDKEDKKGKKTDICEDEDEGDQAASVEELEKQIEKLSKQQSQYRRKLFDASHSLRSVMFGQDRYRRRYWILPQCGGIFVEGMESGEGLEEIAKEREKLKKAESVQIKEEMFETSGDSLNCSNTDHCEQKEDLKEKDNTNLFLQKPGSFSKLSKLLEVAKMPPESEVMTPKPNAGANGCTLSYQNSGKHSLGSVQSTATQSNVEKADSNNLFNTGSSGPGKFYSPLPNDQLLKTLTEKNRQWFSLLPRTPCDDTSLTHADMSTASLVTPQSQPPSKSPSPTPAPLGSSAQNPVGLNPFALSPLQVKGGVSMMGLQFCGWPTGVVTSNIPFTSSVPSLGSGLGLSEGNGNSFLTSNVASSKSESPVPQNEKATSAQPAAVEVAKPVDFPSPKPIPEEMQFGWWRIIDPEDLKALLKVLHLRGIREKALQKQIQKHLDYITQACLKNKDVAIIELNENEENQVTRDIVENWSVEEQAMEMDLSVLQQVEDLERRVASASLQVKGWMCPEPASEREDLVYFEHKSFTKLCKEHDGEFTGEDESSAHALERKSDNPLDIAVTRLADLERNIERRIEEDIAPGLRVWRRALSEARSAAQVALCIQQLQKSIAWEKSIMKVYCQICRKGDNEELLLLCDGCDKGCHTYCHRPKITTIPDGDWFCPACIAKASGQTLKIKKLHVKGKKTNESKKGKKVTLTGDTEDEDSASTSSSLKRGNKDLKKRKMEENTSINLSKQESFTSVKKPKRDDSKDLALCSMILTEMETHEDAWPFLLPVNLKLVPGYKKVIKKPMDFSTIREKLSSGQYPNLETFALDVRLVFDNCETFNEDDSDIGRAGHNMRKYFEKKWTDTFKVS
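Compounds, titrated to a top concentration of 110 uM, were incubated 30 min at room temperature with preformed BAZ2B/acetyl-K14 H3 peptide complex (50 nM each). Proximity signal was measured by AlphaScreen after 20 min with beads.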
JMJD2A Tudor inh: qHTS Assay for Inhibitors of JMJD2A-Tudor Domain; Potency, µM (doses to about 114 µM), inactives show top-dose activity change, negative = inhibition, hits mostly inhibitors; Lysine-specific demethylase 4A (Homo sapiens), O75164; hit rate 4.4% among 390,000; AID 504339, 2011; AlphaScreen JMJD2A-Tudor / H3K4me3 peptide binding; note: % is set by controls: 0 for no effect and ±100 for the full control effect; nearly all actives have a fitted effect of over 50% in size
HP1b binding inh: HTS for Inhibitors of HP1-beta Chromodomain Interactions with Methylated Histone Tails; Chromobox protein homolog 1 (Homo sapiens), P83916; AlphaScreen HP1-beta / biotin-H3K9me3 peptide binding; Potency, µM (highest dose often 114 µM), for inactives: at the top dose activity change, negative = inhibition, actives largely listed as inhibitors; hit rate 0.56% among 390,000; note: nearly all actives have a fitted effect of over 70% in size
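HP1-beta protein (50 nM final) preincubated 30 min at room temperature with biotinylated H3(1-18)K9me3 peptide (50 nM) in PBS pH 7.4, 0.01% Tween-20, then compound added for 30 min. AlphaScreen streptavidin donor/nickel chelate acceptor beads (10 ug/mL final), 30 min dark, luminescence read.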
* marks the source's active call; other numbers are inactive results; ? = inconclusive; / = not tested or not shown; [ ] = dose if it differs, or a comment. Calls come from the whole dose curve; as a rule, active = well fitted curve in the direction sought with a large enough effect; inconclusive = small, poorly fitted or top-dose-only effect, or another doubt; inactive = no such curve, though single readings can be large; an effect the other way counts as inactive or inconclusive. Potency is the fitted concentration of half-maximal effect.

SMILES	Sfp inh	L3MBTL1 block	G9a inh	BAZ2B inh	JMJD2A Tudor inh	HP1b binding inh
CCCCOc1ccc(CN2CCSCC2)cc1	-29%	1%	/	5%	28µM*	?
C#CCOCCOCCOCCNc1nc(N2CCOCC2)nc(N2CCN(C(=O)[C@H](Cc3ccc(O)cc3)n3cc([C@@H](N)C(C)CC)nn3)CC2)n1 (stereo partly specified)	9%	5%	?	-30%	?	7%
CC[C@H](C)[C@H](NC(=O)[C@H](CO)NC(=O)[C@H](CC(C)C)NC(=O)[C@@H]1CCCN1C(=O)[C@@H]1CCCN1C(=O)[C@H](CC(=O)O)NC(=O)[C@@H](N)CC(=O)O)C(=O)N[C@@H](CC(=O)O)C(=O)N[C@@H](CC(C)C)C(=O)N[C@H](C(=O)N[C@@H](Cc1ccccc1)C(=O)N[C@@H](Cc1cnc[nH]1)C(=O)N[C@@H](CC(C)C)C(=O)N[C@@H](CC(C)C)C(=O)N[C@@H](CCCNC(=N)N)C(=O)N[C@H](C(=O)N[C@@H](CC(C)C)C(=O)N[C@@H](CC(C)C)C(=O)N[C@@H](CCC(=O)O)C(=O)N[C@@H](CC(C)C)C(=O)N[C@@H](C)C(=O)N[C@@H](CCCNC(=N)N)C(=O)N[C@H](C(=O)N[C@@H](CCC(N)=O)C(=O)N[C@@H](CO)C(=O)N[C@@H](CCC(N)=O)C(=O)N[C@@H](CCCNC(=N)N)C(=O)N[C@@H](CCC(=O)O)C(=O)N[C@@H](CCCNC(=N)N)C(=O)N[C@@H](C)C(=O)N[C@@H](CCC(=O)O)C(=O)N[C@@H](CCC(N)=O)C(=O)N[C@@H](CC(N)=O)C(=O)N[C@@H](CCCNC(=N)N)C(=O)N[C@H](C(=O)N[C@H](C(=O)N[C@@H](Cc1ccccc1)C(=O)N[C@@H](CC(=O)O)C(=O)N[C@@H](CO)C(=O)N[C@H](C(N)=O)C(C)C)[C@@H](C)CC)[C@@H](C)CC)[C@@H](C)O)[C@@H](C)O)[C@@H](C)O	4%	/	/	/	/	/
CC(=O)Nc1ccc(S(=O)(=O)N2CCN(Cc3cccs3)CC2)cc1	-18%	2%	18µM*	35µM*	-99%	32µM*
COc1cc(NC(=O)CN2C(=O)COc3ccc(S(=O)(=O)NC4CCCC4)cc32)cc(OC)c1	/	/	28%[59 µM]	17%	-2%	42%
CC1=CC2=NC(=O)/C(=C\c3ccc(-c4ccc(Cl)cc4)o3)C(=N)N2O1	-3%	0%	-11%	5%	/	/
COc1ccc2[nH]cc(CCNc3ncncc3-c3c(C)noc3C)c2c1	1%	/	-7%[0.501 µM]	/	/	/
CCOC(=O)c1c(C)[nH]c(N=Nc2ccccc2Cl)c1C	?	/	-119%[59 µM]	8.9µM*	16µM*	?
NC(=S)NNc1cc(Cl)cc(Cl)c1	14µM*	/	?	-36%	35µM*	-19%
CC(C)C[C@H](NC(=O)[C@H](CC(C)C)NC(=O)[C@H](Cc1ccccc1)NC(=O)[C@@H](N)CO)C(=O)N[C@@H](CCCNC(=N)N)C(=O)N[C@@H](CC(N)=O)C(=O)N1CCC[C@H]1C(=O)N[C@@H](CC(N)=O)C(=O)N[C@@H](CC(=O)O)C(=O)N[C@@H](CCCCN)C(=O)N[C@@H](Cc1ccc(O)cc1)C(=O)N[C@@H](CCC(=O)O)C(=O)N1CCC[C@H]1C(=O)N[C@@H](Cc1ccccc1)C(=O)O	3%	/	/	/	/	/
CCOC(=O)C(=NCCCN(C)C)NNc1ccc(Br)cc1	17%	4%	7.1µM*	4%	-11%	-3%
Cc1ccc(Cl)cc1NC(=O)C(NS(=O)(=O)c1cccc2nsnc12)c1ccccc1 (stereo unspecified)	/	/	?	/	?	-7%
NC(=O)C1CCN(C(=O)c2ccccc2NC(=O)c2nsc3ccccc23)CC1	/	/	8%[59 µM]	2%	0%	24%[57 µM]
Cc1cccc(NCc2ccccc2O)n1	-5%	-3%	?	2%	-7%	38%
Cc1oc2c(c1C(=O)NCc1cc(C(=O)O)co1)CCCC2	1%	-2%	-3%	0%	-7%[57.1 µM]	44%
CCc1cccc(CC)c1NC(=S)NCCc1c(C)[nH]c2ccccc12	14%	-15%	45µM*	32µM*	45µM*	-16%
COC(=O)c1c(-c2cccs2)csc1NC(=O)c1ccc(C)cc1	/	/	?	?	-28%	-23%
Cc1cc(C)c2c(c1)[C@@H]1C=CC[C@@H]1[C@H](c1ccc(S(=O)(=O)N3CCOCC3)cc1)N2	10µM*	-1%	3.5µM*	-10%	?	1%
O=C(CSc1ccc(-c2ccc(F)cc2)nn1)NCc1ccco1	13%	2%	-7%[59 µM]	-4%	-8%[57.1 µM]	49%
CCOC(=O)c1c(NS(=O)(=O)c2ccc(Br)cc2)sc2c1CCC2	/	/	/	/	79µM*	-16%
COc1ccc(/C=C2\C(=O)ON=C2c2cccc([N+](=O)[O-])c2)cc1	56µM*	/	18µM*	?	/	/
COCCSc1ccccc1C(=O)Nc1ccncc1	-5%	/	?	2%	-1%	11%
NC(=O)[C@@H]1CSSCCC(=O)N[C@@H](CCCCN=C(N)N)C(=O)NCC(=O)N[C@@H](CC(=O)O)C(=O)N[C@@H](Cc2c[nH]c3ccccc23)C(=O)N2CCC[C@H]2C(=O)N1	20%	/	-30%[12.7 µM]	/	/	/
CCOC(=O)/C=C/C(=O)Nc1ccc(S(=O)(=O)Nc2c(C)cc(C)cc2C)cc1	8%	6%	6%[59 µM]	7%	-12%	28%
Cn1c2cc(C=O)sc2c2cnn(Cc3ccccc3F)c(=O)c21	/	/	/	/	-18%	/
SMILES	Sfp inh	L3MBTL1 block	G9a inh	BAZ2B inh	JMJD2A Tudor inh	HP1b binding inh
Cc1csc2nc(CCNS(=O)(=O)c3ccc(F)cc3)cn12	/	/	0%[59 µM]	3%	-5%	26%[57 µM]
CN(C)c1ccc(CNC(=O)c2ccc(NC(=O)N3CCCCc4ccccc43)cc2)cc1	/	/	?	28µM*	35µM*	9%
Cc1cc(C)n2c(Nc3ccc(Cl)cc3)c(-c3ccsc3)nc2n1	/	/	-68%[59 µM]	-24%	-18%	18%
O=C1Nc2ccccc2OC1CC(=O)N1CCOCC1 (stereo unspecified)	-14%	/	-10%	0%	-5%	47%
O=C(Cn1nc(-c2ccc(Cl)cc2)c2ccccc2c1=O)Nc1cccc(C(F)(F)F)c1	/	/	-3%[59 µM]	6%	-13%	5%
COc1[nH]c(/N=C/c2ccco2)c(C#N)c1C#N	/	/	/	/	32µM*	22µM*
CC(=O)N1CCN(C(=O)CCN(c2ccccc2)S(=O)(=O)c2ccc(C)cc2)CC1	/	3%	-7%[0.501 µM]	-3%	-14%	1%
O=C(OCc1nc2ccccc2[n+]([O-])c1C(=O)c1ccccc1)c1cccs1	-8%	-7%	?	?	79µM*	-18%
CC(=O)Nc1nc(-c2ccc3c(c2)CCN3S(C)(=O)=O)cs1	56µM*	-8%	/	?	-16%	-15%
COc1cc(O)c(C(CC(=O)N2CCCCC2)c2ccc(N(C)C)cc2)c(OC)c1 (stereo unspecified)	-10%	/	?	?	50µM*	-38%
O=c1cc(O)n(-c2ccccc2F)c(=S)[nH]1	50µM*	0%	50µM*	-10%	-31%	-3%
COc1ccc2c(c1)C(NC(C)=O)C(=O)N2C (stereo unspecified)	-6%	3%	?	-2%	-3%	62%
COc1ccc(Nc2ccc(S(=O)(=O)N3CCCCC3)cc2[N+](=O)[O-])cc1OC	4%	?	7.1µM*	10µM*	?	?

High-throughput results (PubChem)
